Screening results (PubChem BioAssay)
SW480 rerep: A quantitative high throughput screen for small molecules that induce DNA re-replication in SW480 colon adenocarcinoma cells; 340,000 compounds, 1.8% hits; Potency, µM (doses to about 46.1 µM), for inactives: at the highest dose re-replication activation, most hits filed as activators; SW480 DNA re-replication, Hoechst DNA content imaging, 48 h; also: % of control where 0% means no effect; nearly all actives have a fitted effect of over 55% in size
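Compounds, transferred as 23 nL by pin tool, were incubated with cells for 48 hr; DNA content per nucleus was then quantified by Hoechst staining and fluorescence plate imaging.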
MCF10A rereplic: A quantitative high throughput screen for small molecules that induce DNA re-replication in MCF 10a normal breast cells | 350,000 compounds, 2.9% hits | MCF 10A DNA re-replication, Hoechst nuclear intensity, 48 h | Potency, µM (titrated, usually from 46.1 µM), for the others: top-dose activity, positive = re-replication, actives largely listed as activators | AID 624296, 2012; also: % of control where 0% means no effect; nearly all actives have a fitted effect of over 50% in size
HT1080NT lethal: qHTS for induction of synthetic lethality in tumor cells producing 2HG: qHTS for the HT-1080-NT fibrosarcoma cell line; HT-1080-NT fibrosarcoma viability, CellTiter-Glo ATP luminescence, 48 h; AID 686970, 2013; 360,000 compounds, 1.6% hits; Potency, µM (highest dose often 46.1 µM), for inactives: at the top dose activity, negative = less viability, hits mostly cytotoxic;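 also: NT is the 2HG producing partner of a matched IDH1 knockdown line; 0% = DMSO-treated cells and -100% = media-only wells without cells; nearly all actives have a fitted effect of over 55% in size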
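Viability by CellTiter-Glo luminescence after 48 h compound exposure at 37C of HT-1080-NT cells (750/well, RPMI, 5% FBS). % activity scaled between DMSO wells and medium-only wells, then curve-fitted and categorized by curve class.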
KB-3-1 cytotox: qHTS assay for MDR1-selective chemotherapeutics: Primary screen using the parental adenocarcinoma cell KB-3-1; 400,000 compounds, 1.4% hits; KB-3-1 viability, CellTiter-Glo ATP luminescence, 72 h; Potency, µM (titrated, usually from 46.1 µM), actives largely listed as cytotoxic; also: % is scaled to controls: 0 for no effect and ±100 for the full control effect; nearly all actives have a fitted effect of over 60% in size
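Parental KB-3-1 viability, qHTS format: 72 h compound exposure, 37 °C; CellTiter-Glo; media-only wells and DMSO plates as controls; concentration-effect fits on corrected data.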
HT1080 IDH1KD tx: qHTS for induction of synthetic lethality in tumor cells producing 2HG: qHTS for the HT-1080-IDH1KD cell line. Potency, µM (doses to about 46.1 µM), for the others: top-dose activity, negative = toxicity, usual class: cytotoxic. HT-1080 IDH1 knockdown viability, ATP luminescence, 48 h. 360,000 compounds, 2% hits. AID 686971, 2013;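 also: 0% = DMSO wells and -100% = cell-free medium wells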
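Using the IDH1-knockdown HT-1080 line run in the same batch and compound series as the NT line, viability after 48 h at 37 °C was determined by CellTiter-Glo luminescence and expressed as % activity.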
KB-V1 cytotox: qHTS assay for MDR1-selective chemotherapeutics: Primary screen using the drug-selected MDR subline cells KB-V1; KB-V1 MDR cells viability, CellTiter-Glo, 72 h; 400,000 compounds, 3.4% hits; Potency, µM (highest dose often 46.1 µM), hits mostly cytotoxic; also: % is scaled to controls: 0 for no effect and ±100 for the full control effect; nearly all actives have a fitted effect of over 60% in size
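Following 72 h at 37 degrees C with compound, KB-V1 cell viability was read by CellTiter-Glo luminescence, medium being phenol-red-free DMEM plus 10% FBS; concentration-response parameters came from normalized, curve-fitted qHTS data.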
* hit, by the source's call; i = inactive; u = inconclusive; x = not tested or not shown. A selection: hits, their analogues and other compounds. The true share with any hit is near 7.9%. Calls follow the shape of the dose curve; as a rule, active = well fitted curve in the direction sought with a large enough effect; inconclusive = small, poorly fitted or top-dose-only effect, or another doubt; inactive = no such curve, though single readings can be large; an effect the other way counts as inactive or inconclusive. Potency is read from the fitted curve at half-maximal effect.

SMILES | SW480 rerep | MCF10A rereplic | HT1080NT lethal | KB-3-1 cytotox | HT1080 IDH1KD tx | KB-V1 cytotox
O=C(CCOc1ccccc1)N(Cc1cccnc1)c1nc2c(Cl)cccc2s1 | x | x | x | i | x | i
COc1ccc(N2C(=O)CC2(/C=C/c2ccccc2OC)C(=O)NC2CCCC2)cc1 (configuration not stated) | 1% | -2% | 0% | u | 0% | 3.7µM*
Cc1nc2scc(-c3ccccc3)c2c(=O)n1N=C1C=CC(=O)C=C1 | u | u | 18µM* | i | u | u
CCCC1=NN(C(=O)C(=O)Nc2ccc(Br)cc2)C(O)(C(F)(F)F)C1 (configuration not stated) | u | 17% | 13µM* | i | 16µM* | i
CCN(CC(=O)NCc1cccs1)C(=O)c1ccc(S(=O)(=O)Nc2ccccc2)cc1 | -2% | -3% | 3% | i | -7% | i
CCC(Sc1nc2c(c(=O)[nH]1)CCC2)C(=O)Nc1cccc(OC)c1 (configuration not stated) | 0% | 23% | -8% | i | -28% | 16µM*
O=C(Nc1ccccc1)c1ccc(-c2ccc([N+](=O)[O-])cc2)o1 | 1% | 23µM* | -7% | u | 1% | i
CCOc1ccccc1C(=O)Nc1cc(OC)ccc1OC | 1% | 9% | 12% | i | u | 15µM*
COc1ccc(S(=O)(=O)N2CCC(C(=O)Nc3ccc4c(c3)OCCO4)CC2)cc1OC | 9% | 2% | -15% | i | -21% | 18µM*
CCOc1cc(C2C(C#N)=C(N)OC(C)=C2C(C)=O)c(Br)c(Br)c1OC(C)C (configuration not stated) | 8.2µM* | 16µM* | 7.3µM* | u | 15µM* | 15µM*
Cc1ccc(NC(=O)CSCC(=O)N2CCCc3ccccc32)cc1 | -72% | 6% | -4% | i | -1% | i
CCN1CC=C2C(C#N)=C(N)C(C#N)(C#N)C(c3cc(Cl)ccc3Cl)C2C1 (configuration not stated) | 8% | 16µM* | -13% | i | u | i
CC(=O)c1ccc(NC(=O)CSc2ccc3nc(-c4ccccc4)cn3n2)cc1 | x | x | x | i | x | i
O=C(NNc1cc(Cl)cc(Cl)c1)c1sccc1Cl | x | x | -26% | x | -15% | x
N#CC(C#N)=C1C=CC=CN1/C(=C\c1ccco1)C(=O)c1ccc(-c2ccccc2)cc1 | x | 3.3µM* | u | i | u | i
COc1cc(Cl)c(NC(=O)c2cc(S(=O)(=O)N3CCOCC3)cn2C)c(OC)c1 | x | x | x | i | x | i
C/C(N)=C(/C#N)C(=O)CSc1nnc(SCc2ccc(Cl)cc2)s1 | 4% | -9% | -17% | i | 21µM* | u
COc1c(Cl)cc(Cl)cc1/C=C/C(=O)c1ccc(NC(=O)c2cccs2)cc1 | 6.5µM* | 3.7µM* | 21µM* | u | u | 18µM*
CCN(Cc1ccccc1)C(=O)C1CCN(c2ncnc3c2nc2n3CCCCC2)CC1 | 0% | 15% | -1% | i | -17% | i
COCCC(=O)N1CCC(Oc2ccc(C(=O)N3CCC(N(C)C)C3)cc2)CC1 (configuration not stated) | -9% | 6% | 10% | i | 11% | i
COCCN(CCOC)S(=O)(=O)c1ccc(C(=O)Nc2sc3c(c2C(N)=O)CCCCC3)cc1 | 4% | 18% | -1% | i | -2% | 2.9µM*
CCCn1c(CN(C)Cc2ccccc2)nc2c1c(=O)n(C)c(=O)n2C | 2% | 8% | -16% | i | -18% | u
CC(C)C[C@H](NC(=O)c1nc[nH]c1C(=O)NCCCCCNC(=O)OC(C)(C)C)C(=O)OC(C)(C)C | u | 14% | u | u | u | u
